Bioassay records from PubChem BioAssay.
Compounds with a hit are over-represented: about 5.7% of the library has one in this group of screens.
Myeloid diff 2 = induction of myeloid progenitor differentiation, primary screen, cell-based, flow cytometry, MLPCN library; ER-HoxA9 myeloid progenitors, lysozyme-GFP differentiation; calls only at 10 µM; 1% of 360,000 active;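 active = normalized GFP-positive differentiation at or above the plate's own cutoff, the solvent-only control mean plus 3 SD; inconclusive = no clear call, values can overlap the other calls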;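 also: cells exposed to compound for four days before flow analysis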
NR3A LBD binder = binders of NR3A ligand-binding domain, primary screen, biophysical, differential scanning fluorimetry, uHTS; NR3A LBD differential scanning fluorimetry, Tm shift; 0% = protein alone, 100% = glycine-bound protein; 2.5% of 340,000 active; AID 1259313, 2017; Glutamate receptor ionotropic, NMDA 3A (GRIN3A) ligand-binding domain; Tm shift relative to glycine control, % at 25 µM;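 active = melting temperature shift of at least 10% of the positive control shift, at one fixed dose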
rCAG RNA binder = binders of r(CAG) RNA repeats, primary screen, biochemical, fluorescence | r(CAG) RNA repeat, TO-PRO-1 dye displacement fluorescence | inhibition, % at 3 µM | 1.3% of 370,000 active;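 active = inhibition above the plate cutoff, the mean of all test compounds on that plate plus 3 SD, cut at about 35% in these data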;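 also: 0% = DMSO alone and 100% = 100 µM mitoxantrone as full dye displacement; higher means more dye released from RNA so lower well fluorescence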
FAS-TE inh = FAS thioesterase domain inhibitors, primary screen, biochemical, fluorescence intensity, uHTS; Fatty acid synthase (Homo sapiens), P49327; recombinant FAS-TE, OMFH fluorogenic substrate, fluorescence endpoint; inhibition, % at 15 µM; 0.67% of 360,000 active;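 active = compounds whose normalised, plate-corrected inhibition of enzyme fluorescence in the single-dose primary screen is 50% or more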;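 also: 0% = DMSO with enzyme and 100% = substrate without enzyme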
Target sequence (P49327 whole entry, looked up, the tested form may be a part): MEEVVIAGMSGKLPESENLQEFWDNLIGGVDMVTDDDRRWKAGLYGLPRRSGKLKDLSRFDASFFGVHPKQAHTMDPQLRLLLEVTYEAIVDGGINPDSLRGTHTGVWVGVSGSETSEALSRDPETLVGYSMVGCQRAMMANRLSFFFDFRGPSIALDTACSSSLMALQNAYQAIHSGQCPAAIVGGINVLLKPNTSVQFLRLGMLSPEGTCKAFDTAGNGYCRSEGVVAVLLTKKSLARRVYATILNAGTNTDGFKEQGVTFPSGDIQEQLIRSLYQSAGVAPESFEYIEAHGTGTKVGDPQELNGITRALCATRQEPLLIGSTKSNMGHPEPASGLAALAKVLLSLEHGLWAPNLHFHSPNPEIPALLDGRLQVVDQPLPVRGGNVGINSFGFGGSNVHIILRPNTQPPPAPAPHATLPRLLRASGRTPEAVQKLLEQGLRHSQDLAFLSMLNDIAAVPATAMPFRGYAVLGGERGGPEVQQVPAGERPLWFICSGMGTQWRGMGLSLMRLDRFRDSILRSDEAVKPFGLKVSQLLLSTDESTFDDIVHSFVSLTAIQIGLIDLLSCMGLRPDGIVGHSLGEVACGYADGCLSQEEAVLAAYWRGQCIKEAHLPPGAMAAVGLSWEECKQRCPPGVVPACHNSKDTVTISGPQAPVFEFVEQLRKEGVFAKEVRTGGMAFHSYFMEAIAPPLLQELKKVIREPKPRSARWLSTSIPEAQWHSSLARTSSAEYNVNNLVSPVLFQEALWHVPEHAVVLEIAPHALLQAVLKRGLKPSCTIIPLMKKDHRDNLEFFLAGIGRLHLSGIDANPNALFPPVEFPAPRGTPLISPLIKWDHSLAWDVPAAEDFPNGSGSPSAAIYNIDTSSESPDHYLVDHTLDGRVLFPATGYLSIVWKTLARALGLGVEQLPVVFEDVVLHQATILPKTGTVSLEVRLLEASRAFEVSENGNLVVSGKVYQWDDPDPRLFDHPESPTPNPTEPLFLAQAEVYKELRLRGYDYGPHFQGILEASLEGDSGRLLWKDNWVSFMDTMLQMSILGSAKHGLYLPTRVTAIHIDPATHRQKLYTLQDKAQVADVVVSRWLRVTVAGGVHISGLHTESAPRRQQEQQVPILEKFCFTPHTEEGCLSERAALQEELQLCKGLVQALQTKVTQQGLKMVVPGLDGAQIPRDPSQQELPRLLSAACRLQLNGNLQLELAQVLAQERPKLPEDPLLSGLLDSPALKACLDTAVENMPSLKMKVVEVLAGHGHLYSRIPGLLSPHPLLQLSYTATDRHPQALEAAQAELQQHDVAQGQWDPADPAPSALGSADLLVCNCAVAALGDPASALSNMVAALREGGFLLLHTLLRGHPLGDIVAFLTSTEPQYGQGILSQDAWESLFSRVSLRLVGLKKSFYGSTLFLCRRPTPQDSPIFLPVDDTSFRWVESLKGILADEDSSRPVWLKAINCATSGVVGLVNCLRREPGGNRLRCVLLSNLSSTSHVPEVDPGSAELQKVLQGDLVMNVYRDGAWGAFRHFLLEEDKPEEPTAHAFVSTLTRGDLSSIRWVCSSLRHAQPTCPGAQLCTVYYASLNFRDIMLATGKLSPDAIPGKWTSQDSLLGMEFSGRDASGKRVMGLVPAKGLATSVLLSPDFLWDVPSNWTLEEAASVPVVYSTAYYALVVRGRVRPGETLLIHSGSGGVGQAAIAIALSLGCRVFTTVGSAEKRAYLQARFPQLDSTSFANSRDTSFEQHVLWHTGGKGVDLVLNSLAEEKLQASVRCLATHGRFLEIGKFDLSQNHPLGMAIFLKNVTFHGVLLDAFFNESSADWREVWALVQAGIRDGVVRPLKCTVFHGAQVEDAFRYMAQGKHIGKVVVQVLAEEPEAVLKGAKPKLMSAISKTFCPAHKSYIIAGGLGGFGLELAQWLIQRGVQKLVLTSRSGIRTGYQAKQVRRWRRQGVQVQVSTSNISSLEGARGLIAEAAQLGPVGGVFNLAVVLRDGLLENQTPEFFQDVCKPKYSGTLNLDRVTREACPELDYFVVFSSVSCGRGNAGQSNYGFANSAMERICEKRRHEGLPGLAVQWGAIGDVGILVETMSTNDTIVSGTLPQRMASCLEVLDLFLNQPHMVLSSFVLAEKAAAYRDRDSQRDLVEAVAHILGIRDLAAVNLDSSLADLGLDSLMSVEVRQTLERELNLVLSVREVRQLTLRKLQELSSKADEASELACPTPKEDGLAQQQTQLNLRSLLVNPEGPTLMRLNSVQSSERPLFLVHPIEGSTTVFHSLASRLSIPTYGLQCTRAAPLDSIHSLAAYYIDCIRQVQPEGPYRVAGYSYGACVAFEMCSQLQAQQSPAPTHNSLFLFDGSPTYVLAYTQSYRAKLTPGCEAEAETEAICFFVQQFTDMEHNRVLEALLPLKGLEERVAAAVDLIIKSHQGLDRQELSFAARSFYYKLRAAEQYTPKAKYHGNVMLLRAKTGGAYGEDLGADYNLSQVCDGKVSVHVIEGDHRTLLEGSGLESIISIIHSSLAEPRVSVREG
MPTP block = mitochondrial permeability transition pore inhibitors, primary screen, biochemical, isolated mouse mitochondria, absorbance; Ca2+ swelling absorbance, 30 min; inhibition, % at 10 µM; 1.4% of 360,000 active;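 active = inhibition of 50% or more, scaled per plate between neutral and stimulator controls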;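 also: 0% = DMSO wells given calcium and 100% = 1 mM EGTA wells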
Numbers without * were called inactive; i = inactive; ? = inconclusive; . = no result shown; + = active, no number.

SMILES	Myeloid diff 2	NR3A LBD binder	rCAG RNA binder	FAS-TE inh	MPTP block
Cc1cc(C)cc(NC(=O)Nc2ccc(NC(=O)c3ccccc3O)cc2)c1	?	25*	15	2	1
O=S(=O)(NC1=NCCCCC1)c1ccccc1Cl	i	-1	2	-7	1
Oc1cccc(Nc2ncnc3c2oc2ccccc23)c1	.	22*	0	-4	0
Cc1cc(C)cc(NC(=O)CCC(=O)Nc2nnc(C(C)C)s2)c1	+	0	-4	-3	-1
Cn1c(N)c(C(=O)COC(=O)CCc2ccccc2)c(=O)n(C)c1=O	+	0	-6	-11	-1
Cc1ccsc1C(=O)N1CCC1(C)C(=O)Nc1cccc(C#N)c1 (stereo not given)	i	.	1	8	1
CCOC(=O)C1CCN(C(=O)C2(NC(=O)Nc3ccccc3C)CCCCC2)CC1	i	-2	-4	-4	0
O=C(NCC1CC1)c1ccc(Oc2cc(Cl)cc(Cl)c2)o1	i	-3	-6	14	6
CC(=O)c1ccc(S(=O)(=O)N2CCN(C(=O)CSc3ccc(C)c(C)c3)CC2)cc1	i	2	2	15	-1
CCOC1=C2[C@@H](CN(S(=O)(=O)c3ccc(C)cc3)[C@H]2c2ccccc2Cl)[C@H]2C(=O)NC(=O)[C@H]2C1	i	.	5	3	0
O=C(N/N=C/c1c[nH]c2ccccc12)c1cccc(Cl)c1	i	37*	3	-1	1
COc1ccc(/C=C/C(=O)Nc2ccc(OC)cc2[N+](=O)[O-])cc1	i	-30	0	-5	1
COc1ccc(-n2c(SCc3ccc([N+](=O)[O-])cc3)nnc2-c2ccco2)cc1	.	.	1	.	.
COc1ccc(Nc2ncnc3sc(-c4ccccc4)cc23)cc1OC	i	13*	8	22	18
Cc1cc(Oc2ccc(N)cn2)cc(C)c1Cl	i	1	-1	3	1
COc1cccc(CNC(=O)c2cc3c(c(-c4cccc(-c5cccc(C#N)c5)c4)n2)[C@H](CCO)N(S(=O)C(C)(C)C)C3)c1 (stereo not given in full)	i	.	12	49	2
O=C(N/N=C/c1cc([N+](=O)[O-])ccc1O)c1c[nH]c2ccccc12	i	27*	6	21	5
O=C(CSc1nnc(-c2n[nH]c3ccccc23)n1-c1ccccc1)Nc1cccc(Cl)c1	i	22*	3	-1	1
CCCc1c(-c2ccc(F)cc2)ncn1CCc1ccccc1OC	i	.	0	15	-1
CC(C)c1c(C(=O)N/N=C/c2ccc(C(F)(F)F)cc2)nnn1-c1nonc1N	?	28*	4	16	1
O=C(Nc1ccc(N2CCOCC2)cc1N1CCOCC1)c1ncoc1-c1cccc(F)c1	i	2	4	16	1
N#C/C(=C/c1ccc(-c2cccc([N+](=O)[O-])c2)o1)C(=O)Nc1nc(-c2cccs2)cs1	i	23*	18	10	4
CCC1=C(OC(=O)c2ccccc2)C(C)(C)C(c2ccccc2)OC1=O (stereo not given)	i	14*	-2	24	3
Cc1cc2oc(=O)cc(CN3CCCCC3)c2cc1O	i	0	0	-5	0
Oc1ccc(N=Cc2ccc(OCc3ccccc3)cc2)cc1	i	10*	15	7	2
SMILES	Myeloid diff 2	NR3A LBD binder	rCAG RNA binder	FAS-TE inh	MPTP block
Cc1ccc(C(=O)N/C(=C\c2ccc(-c3ccc(Br)cc3)o2)C(=O)NCCCN(C)C)cc1	+	-1	12	22	-8
O=C(NN=Cc1cc([N+](=O)[O-])ccc1O)c1cccc2ccccc12	i	1	6	42	-1
O=C(COC(=O)CNS(=O)(=O)c1ccc(Br)cc1Cl)NC1CCCC1	i	18*	-3	-9	-1
Cc1ccc(C(C(=O)Nc2ccc3c(c2)OCO3)N(C)C(=O)/C=C\c2ccc3c(c2)OCO3)cc1 (stereo not given)	i	13*	6	39	2
O=C(Nc1ccc(Cl)c(Cl)c1)c1ccc(Cl)c(Cl)c1	i	42*	0	12	23
O=C(c1cc(-c2ccc(O)cc2)on1)N1CCN(c2ccc(F)cc2)CC1	i	5	4	13	0
Cc1ccc(S(=O)(=O)N(C)CC(=O)Nc2nc3ccccc3s2)cc1	i	-11	2	8	1
CCN1CCN(C(=O)N(CC(=O)Nc2ccc(C(N)=O)cc2)S(=O)(=O)c2ccc(C)cc2)CC1	i	0	-3	-4	-1
COc1cc(C=C2C(=O)c3ccccc3C2=O)cc(OC)c1OC	+	4	3	1	-3
CCCCNC(=O)NC1CCN(CC(=O)Nc2ccc3c(c2)OCCO3)CC1	.	.	4	.	.
Cc1ccnc(NC(=O)/C=C/c2ccccc2Cl)c1	i	20*	3	8	2
COc1ccc(-c2cc(C(=O)Nc3ccc4c(c3)OCO4)no2)cc1OC	i	-1	4	-6	1
COc1ccc(C(=O)Nc2cc(-c3ccccc3)nn2-c2ccccc2F)cc1	+	-5	-1	18	2
O=C(N/N=C/c1ccc(F)cc1)c1ccc(Br)cc1	i	-10	-1	-4	0
CCCCN=C(N)NC(=O)c1ccccc1	.	.	2	.	.
O=[N+]([O-])c1cccc(-c2nc(NCc3ccccc3)c3ccccc3n2)c1	i	339*	5	34	25
CCOC(=O)c1cnc(SC)nc1Oc1cccc(NC(=O)c2ccc(C)cc2)c1	i	17*	2	22	2
Cc1ccc(-c2cnc(C(O)c3cc(C)cc(C)c3)[nH]2)cc1 (stereo not given)	i	.	3	-4	1
CCC1=C(OC(=O)N(CC)CC)N2C(=O)OC(=NCC3CC3)[C@]2(C)[C@H]2C1=CC[C@H]1C(=O)N(CC)C(=O)[C@H]12	i	-1	-6	-10	0
CN(C)c1ccc(S(=O)(=O)NCC(=O)OCC(=O)Nc2cc(Cl)cc(Cl)c2)cc1[N+](=O)[O-]	i	18*	21	-5	6
CCN(CC)c1ccc2cc(-c3nc4ccccc4[nH]3)c(=O)oc2c1	+	-403	.	-171	0
